Bioassay records: PubChem BioAssay, National Center for Advancing Translational Sciences (NCATS)
In the library only some 14% were active in any assay of this set; here they are far more common.
HCMV antiviral: qHTS Assay for inhibitors of the human cytomegalovirus (HCMV); HFF cells, HCMV-luciferase reporter, 72 h; stronger effect = lower value; activity change, negative = inhibition, % at 57.5 µM; 410,000 tested, 4.5% active; AID 1259415, 2018; in the data active = activity change below about -60%; inconclusive = no clear call, values can overlap the other calls; inactive = above about -39%
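Two compound doses tested in HFFs infected with HCMV-luciferase, MOI 1 PFU/cell, 72 h at 37C. Lysate luminescence read with OneGlo; data normalized against buffer-only and 10uM Salinomycin inhibitor controls.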
Pf growth 48h: Primary qHTS for delayed death inhibitors of the malarial parasite plastid, 48 hour incubation; P. falciparum luciferase growth in erythrocytes, 48 h; Potency, µM (highest dose often 28.7 µM), most hits filed as inhibitors; 310,000 tested, 5.9% active
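First compound was added to culture medium, then infected red cells at 0.1% parasitemia and 2% hematocrit (final). After incubation at 37 C under 5% CO2, luciferase detection reagent was dispensed and light output recorded.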
Marburg entry inh: qHTS for inhibitors of binding or entry into cells for Marburg Virus | Marburg virus pseudotyped entry inhibition, cell reporter | Potency, µM (doses to about 37.8 µM), usual class: inhibitors | 300,000 tested, 1.8% active; calls by dose curve; tested in HEK293 cells
Pf growth 96h: Primary qHTS for delayed death inhibitors of the malarial parasite plastid, 96 hour incubation. P. falciparum luciferase reporter growth, 96 h. Potency, µM (titrated, usually from 28.7 µM), hits mostly inhibitors. 320,000 tested, 6.9% active. AID 504834, 2011
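Luminescence readout: decreased luciferase signal marks inhibited growth of reporter-expressing P. falciparum in infected red cells (2% hematocrit, 0.05% parasitemia final), exposed to compound two generations (96 h, 37 C, 5% CO2).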
LASV entry inh: qHTS for Inhibitors of binding or entry into cells for Lassa Virus | Lassa virus pseudotype entry inhibition, cell reporter | Potency, µM (titrated, usually from 37.9 µM), usual class: inhibitors | 300,000 tested, 1.2% active; calls by dose curve; tested in HEK293 cells; note: nearly all actives have a fitted effect of over 50% in size
HCV inh: qHTS Assay for Inhibitors of Hepatitis C Virus (HCV); Potency, µM (series often up to 41.8 µM), usual class: inhibitors; 340,000 tested, 3.4% active; Huh7.5.1 HCVcc-Cre infection, luciferase reporter, 44 h
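Seed cells (1,000/well) for 4 h; treat with compound and infect with HCVcc-Cre, moi about 0.5. Incubate 44 h, then detect luciferase activity.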
Large screens that a line does not name were inactive. Unless noted, calls come from the whole dose curve; as a rule, active = well fitted inhibition curve with a large enough effect; inconclusive = small, poorly fitted or top-dose-only effect, or another doubt; inactive = no such curve, though single readings can be large or run the other way.

CCCNC(=O)c1cc(C2CCCCN2C(=O)c2cc(OC)c(C)c(OC)c2)on1 (stereo unspecified)	none (no result: Pf growth 48h, Marburg entry inh, Pf growth 96h, LASV entry inh, HCV inh)
CCOC(=O)C(CS)NCCN[C@@H](CS)C(=O)OCC (stereo partly specified)	none (no result: HCMV antiviral, Marburg entry inh, LASV entry inh, HCV inh)
CCOc1ccc2[nH]c3c(NCC(C)C)ncnc3c2c1	Pf growth 48h 2.3µM, Pf growth 96h 1.7µM, HCV inh inconclusive (no result: HCMV antiviral, Marburg entry inh, LASV entry inh)
Cc1cc(C)n(CC(=O)Nc2cc(F)ccc2F)c(=O)c1C#N	none (no result: Pf growth 48h, Marburg entry inh, Pf growth 96h, HCV inh)
Cc1cnc(NC(=O)Cc2ccccc2Cl)s1	HCV inh inconclusive
CC(C)(C)c1cc(CCC(=O)N2CCNCC2)c(C(C)(C)C)cc1O	Pf growth 48h inconclusive, Marburg entry inh 15µM, HCV inh inconclusive
COc1ccc(OC)c(CNC(=O)c2cc(=O)[nH]c3ccc(S(=O)(=O)N4CCCCC4C)cc23)c1 (stereo unspecified)	LASV entry inh inconclusive (no result: Pf growth 48h, Marburg entry inh, Pf growth 96h, HCV inh)
COc1ccc(C2CC(c3ccccc3)=NN2S(=O)(=O)c2ccccc2)c(OC)c1 (stereo unspecified)	Pf growth 48h inconclusive
CSc1ncccc1C(=O)OCC(=O)Nc1ccc2c(c1)OCO2	none
O=C(NC(=S)N1CCN(CCO)CC1)C12CC3CC(CC(C3)C1)C2	HCMV antiviral -73, Marburg entry inh inconclusive
CC1=C(C(=O)N2CCOCC2)CC(CC(=O)NCc2ccco2)C(=O)N1Cc1ccc(C(C)(C)C)cc1 (stereo unspecified)	none (no result: Pf growth 48h, Marburg entry inh, Pf growth 96h, LASV entry inh, HCV inh)
COCCN(C(=O)CSc1nnc(-c2ccco2)n1C)c1c(N)n(CC(C)C)c(=O)[nH]c1=O	none (no result: Marburg entry inh, LASV entry inh)
CC(CNC(=O)c1ccc(Cn2c(=O)c3cccn3c3cccnc32)cc1)c1ccccc1 (stereo unspecified)	HCMV antiviral inconclusive (no result: Pf growth 48h, Marburg entry inh, Pf growth 96h, HCV inh)
O=C(CN1C(=O)NC2(CCCC2)C1=O)N1CCN(S(=O)(=O)c2cccc(F)c2)CC1	none
Cc1ccc(NC(=S)N(CCCN2CCCC2)Cc2cccn2Cc2ccc(Cl)cc2)cc1Cl	Pf growth 48h inconclusive, Marburg entry inh 8.9µM, LASV entry inh 1.1µM, HCV inh 0.56µM
O=C(c1ccccc1F)N1CCN(C(=O)C(c2ccccc2)c2ccccc2)CC1	Pf growth 96h 0.294µM
NC1=CC(=O)c2cccc3cccc1c23	Pf growth 48h 2.9µM (no result: HCMV antiviral, Marburg entry inh, LASV entry inh, HCV inh)
CCOC(=O)c1c(SCC(=O)Nc2nc3ccccc3s2)nc(=O)[nH]c1C	none (no result: Pf growth 48h, Marburg entry inh, Pf growth 96h, HCV inh)
CC(C)CNC(=O)C1(C)CCCN1Cc1ccc(OC(F)(F)F)cc1 (stereo unspecified)	none (no result: Pf growth 48h, Marburg entry inh, Pf growth 96h, LASV entry inh, HCV inh)
CCc1nc2c(OCc3ccc(OC(F)F)cc3)cccn2c1N(C)C(=O)c1ccco1	none (no result: Pf growth 48h, Marburg entry inh, Pf growth 96h, LASV entry inh, HCV inh)
CN(C)c1ccc(N=Nc2ccc(C(=O)O)cc2)cc1	Marburg entry inh 2.8µM, LASV entry inh 7.1µM
O=S(=O)(Nc1ccc(N2CCCCC2)cc1)c1ccc(F)cc1	HCMV antiviral -61, Pf growth 96h inconclusive (no result: Marburg entry inh, LASV entry inh)
COc1cccc(NC(=O)CC(=O)Nc2ccc3nc4n(c(=O)c3c2)CCCCC4)c1	HCMV antiviral -72.4 (no result: Pf growth 48h, Pf growth 96h, HCV inh)
COc1ccc(OC)c(S(=O)(=O)N2CCC(C(=O)Nc3ccccc3)CC2)c1	Marburg entry inh inconclusive, Pf growth 96h inconclusive
CC(=O)N(CC(=O)Nc1nn(-c2ccccc2)nc1C(N)=O)Cc1ccccc1	Pf growth 48h 1.04µM (no result: Pf growth 96h)
COc1ccc(C(=O)NC(C)CCCC(C)(C)O)cc1OC1CCN(C(C)=O)CC1 (stereo unspecified)	Pf growth 96h 7.38µM (no result: Marburg entry inh, LASV entry inh)
CCCN(CCC)S(=O)(=O)c1ccc(C(=O)Nc2cc3oc4ccccc4c3cc2OC)cc1	HCMV antiviral inconclusive, Pf growth 48h 10µM
Fc1cccc(Cl)c1Cn1ncc2ccccc21	none (no result: Marburg entry inh, LASV entry inh)
Cn1cc([C@@H]2C[C@H]3CN(C4CCCC4)C(=O)[C@]34CCCN24)c(-c2ccccc2)n1	Pf growth 48h 5.22µM
O=C(CSc1nnc(-c2cccnc2)o1)c1cc2ccccc2oc1=O	Pf growth 48h 7.4µM, HCV inh inconclusive
COc1ccccc1OCCN1CSC(=S)N(C)C1	HCMV antiviral -74, Marburg entry inh inconclusive
C#CCOCCOCCOCCNc1nc(N2CCN(C(=O)Cn3cc(CCCN=C(N)N)nn3)CC2)nc(N2CCN(C(=O)Cn3cc(CC(C)O)nn3)CC2)n1 (stereo unspecified)	HCMV antiviral inconclusive (no result: Pf growth 48h, Marburg entry inh, Pf growth 96h, LASV entry inh)
COc1cc2c(cc1OC)C(COc1ccc(F)cc1)N(C(=O)Cc1ccccc1)CC2 (stereo unspecified)	LASV entry inh inconclusive (no result: Pf growth 48h, Marburg entry inh, Pf growth 96h, HCV inh)
Cc1cccc(C(=O)Nc2ccc(S(=O)(=O)N3CCC(c4nc5ccccc5s4)CC3)cc2)c1	none (no result: Pf growth 48h, Pf growth 96h, HCV inh)
CCOc1ccccc1N1CCN(CC(=O)Nc2ccccc2C(=O)NC2CC2)CC1	Pf growth 48h 9.28µM, Pf growth 96h inconclusive, HCV inh inconclusive
Cc1ccccc1C(=O)NC(CC(C)C)C(=O)OCC(=O)c1c(N)n(C)c(=O)n(C)c1=O (stereo unspecified)	HCMV antiviral inconclusive, Pf growth 48h 1µM, Pf growth 96h inconclusive
Nc1nc(NCCN2CCOCC2)nc(NCc2ccccc2)c1[N+](=O)[O-]	Pf growth 48h 6.57µM, Pf growth 96h 8.28µM, HCV inh inconclusive (no result: Marburg entry inh, LASV entry inh)
C=CCSc1nnc(-c2nnc(SCC=C)n2CC)n1CC	Pf growth 48h 10µM, Pf growth 96h 12µM
CN(C)c1ccc(C(=O)N2CCCC2)cc1	Pf growth 96h 12µM
O=C1CN(C(=O)N[C@@H](Cc2ccccc2)C(=O)N[C@@H](Cc2ccccc2)C(=O)O)c2ccccc2N1	Pf growth 48h inconclusive, Pf growth 96h inconclusive (no result: Marburg entry inh, LASV entry inh)
CC1CCN(CCNC(=O)c2ccc3c(=O)n(CCc4ccccc4)c(=O)[nH]c3c2)CC1	none (no result: Pf growth 48h, Marburg entry inh, Pf growth 96h, LASV entry inh, HCV inh)
CC(C)C(=O)N[C@@H]1CCCN1C(=O)C=Cc1ccccc1	none (no result: HCMV antiviral, Pf growth 48h, Pf growth 96h, HCV inh)
